Common to all, as to type: functional
Assay [1] deals with Plasmodium falciparum. Description: GSK_TCMDC: Inhibition of Plasmodium falciparum 3D7 in whole red blood cells, using parasite LDH activity as an index of growth. Test compounds present at 2uM.
Assay [2] concerns Plasmodium falciparum. Description: GSK_TCMDC: Inhibition of Plasmodium falciparum Dd2 in whole red blood cells, using parasite LDH activity as an index of growth. Test compounds present at 2uM.
A further assay relates to HepG2. Nature of the assay: GSK_TCMDC: Percent inhibition of human HepG2 cell line. Test compounds present at 10uM.

“And” between values parts separate entries of the source, which are not always exact repeats. Equal entries are not always repeated.

By Inhibition is commonly meant how much of the control response was suppressed. Regarding `Cc1cnc(NCC2CCCCC2)nc1N[C@@H](CC(C)C)C(=O)Nc1ccccc1.O=C(O)C(F)(F)F`, the Inhibition in the assay with Plasmodium falciparum [1] was 96%; in the assay with Plasmodium falciparum [2] it was 55%; in the assay with HepG2, 12%.

Turning to `O=C(CC1NC(=O)c2ccccc21)Nc1ccc(-c2ccc(-c3nc4cc(C(F)(F)F)ccc4[nH]3)cc2)cc1` (configuration not stated), the Inhibition with Plasmodium falciparum [1] is 87%; in the assay on Plasmodium falciparum [2], 70%; with HepG2, 39%.

Regarding `CCN1CCC(N(Cc2ccc(-c3ccc(C(F)(F)F)cc3)cc2)C(=O)Cn2c(SCc3cccc(F)c3F)cc(=O)c3ccccc32)C1.O=C(O)C(O)C(O)C(=O)O` (configuration not stated), the Inhibition in the assay with Plasmodium falciparum [1] was found to be 90%; in the assay on Plasmodium falciparum [2], 91%; with HepG2, 42%.

As to `COc1ccc(OCCn2cc(C(=O)c3ccco3)c3ccccc32)cc1`, the Inhibition in the assay on Plasmodium falciparum [1] was found to be 98%; in the assay with Plasmodium falciparum [2], 61%; with HepG2 it was 17%.

With `Cl.NCC1(c2nc(-c3ccc(Cl)c(O)c3)c(-c3ccncc3)[nH]2)CCCCC1`, the Inhibition in the assay with Plasmodium falciparum [1] turned out to be 98%; with Plasmodium falciparum [2] it was 98%; with HepG2, 48%.

As for `COc1cc(F)c2nccc([C@@H](O)CN3CCC(NCc4nc5cccc(F)c5[nH]4)CC3)c2c1.O=C(O)C(=O)O`, the Inhibition is given as 99% with Plasmodium falciparum [1], 5% with Plasmodium falciparum [2] and 11% in the assay with HepG2.

Turning to `Cc1ccc(N2C(N)=NC(N)=NC2(C)C)cc1.Cl`, the Inhibition in the assay on Plasmodium falciparum [1] is listed as 96%; in the assay on Plasmodium falciparum [2], 20%; in the assay with HepG2 it was 43%.

For `CCOC(=O)NOC(C(=O)O)c1ccccc1` (configuration not stated), the figures for the Inhibition in the assay with Plasmodium falciparum [1], with Plasmodium falciparum [2] and with HepG2 were 99%, 17% and 4%, respectively.

As for `Cc1ccc(C(C)C)c(Oc2cnc(NC(CO)c3ccccc3)nc2N)c1` (configuration not stated), the Inhibition with Plasmodium falciparum [1] is reported as 95%; in the assay on Plasmodium falciparum [2] it was 0%; in the assay with HepG2, 27%.

With `COCCOc1ccc(Nc2nccc(-c3c(-c4cccc(NC(=O)c5c(F)cccc5F)c4)nn4ccccc34)n2)cc1Cl`, the values for the Inhibition with Plasmodium falciparum [1], in the assay with Plasmodium falciparum [2] and in the assay on HepG2 were 99%, 97% and 53%, respectively.

In the case of `COc1cc(Nc2nccc(NCC(O)c3ccc(C(F)(F)F)cc3)n2)cc(OC)c1OC` (configuration not stated), the Inhibition in the assay on Plasmodium falciparum [1] turned out to be 91%; with Plasmodium falciparum [2], 14%; with HepG2, 45%.

With `CC(C)(C)c1ccc(S(=O)(=O)Nc2cc(Cl)ccc2Cn2ccc(N3CCNCC3)nc2=O)cc1.O=C(O)C(F)(F)F`, the Inhibition with Plasmodium falciparum [1] was 95%; in the assay on Plasmodium falciparum [2], 74%; in the assay with HepG2, 0%.

`COc1ccc2nccc(NCC3(O)CCC(NCc4ccc5c(n4)NC(=O)CS5)CC3)c2n1.Cl` (configuration not stated): the values for the Inhibition with Plasmodium falciparum [1], in the assay on Plasmodium falciparum [2] and in the assay with HepG2 were 100%, 23% and 16%, respectively.

For `Cc1[nH]c(C)c(-c2ccc(Oc3ccc(OC(F)(F)F)cc3)cc2)c(=O)c1Br`, the Inhibition is 96% with Plasmodium falciparum [1]; 97% and 95% in the assay on Plasmodium falciparum [2]; 0% with HepG2.

In the case of `Cc1[nH]c2ccccc2c1C(=O)C(C)Sc1nnc(-c2ccccc2F)o1` (configuration not stated), the values for the Inhibition in the assay with Plasmodium falciparum [1], in the assay on Plasmodium falciparum [2] and in the assay on HepG2 were 99%, 99% and 24%, respectively.

As to `CN(C)CCC1CCN(CCS(=O)(=O)c2cccc(Nc3ncc(-c4cccc(F)c4)cn3)c2)CC1`, the Inhibition in the assay on Plasmodium falciparum [1] is on record as 96%; in the assay on Plasmodium falciparum [2] it was 12%; in the assay on HepG2, 59%.

On to `COc1cc2c(c(Cl)c1OC)CCN(Cc1ccccc1)CC2c1ccc(C(N)=O)cc1` (configuration not stated), for which the results for the Inhibition in the assay with Plasmodium falciparum [1], with Plasmodium falciparum [2] and in the assay on HepG2 were 97%, 60% and 7%, respectively.

Consider `Nc1ncc(-c2ccsc2)c2ccc(-c3cc(NCc4ccccc4)ncn3)cc12`, for which the Inhibition is reported as 100% in the assay on Plasmodium falciparum [1], 86% in the assay on Plasmodium falciparum [2] and 0% with HepG2.

Turning to `O=C(O)C(F)(F)F.c1ccc2c(c1)CN(Cc1ccsc1)CC1(CCN(Cc3c[nH]c4cnccc34)CC1)O2`, the Inhibition is reported as 87% in the assay on Plasmodium falciparum [1], 75% with Plasmodium falciparum [2] and 38% in the assay with HepG2.

For the compound `CC1CCCN1Cc1cccc(-c2ccc(C(=O)NCCOc3ccccc3)s2)c1.O=C(O)C(F)(F)F` (configuration not stated), the Inhibition with Plasmodium falciparum [1] came to 83%; with Plasmodium falciparum [2] it was 0%; in the assay on HepG2, 26%.

Take `COc1ccccc1C1CCN(C2CCC(NC(=O)/C=C/c3ccc(F)c(F)c3)CC2)CC1` (configuration not stated): the Inhibition in the assay with Plasmodium falciparum [1] is reported as 94%; in the assay on Plasmodium falciparum [2], 9%; in the assay with HepG2 it was 49%.

Consider `Cc1ccc(S(=O)(=O)Nc2ccc(Nc3nccc(Nc4cccc5[nH]ncc45)n3)cc2)cc1`, for which the Inhibition in the assay with Plasmodium falciparum [1] is on record as 90%; in the assay on Plasmodium falciparum [2], 5%; in the assay with HepG2, 57%.

With `Cc1cc(Nc2ccc(O)cc2)nc2cccc(O)c12`, the Inhibition is 99% with Plasmodium falciparum [1], 28% in the assay on Plasmodium falciparum [2] and 22% in the assay with HepG2.

With `Cc1ccc(-c2nc(NC(=O)Nc3ccc(C(F)(F)F)cc3)sc2C)cc1Cl`, the Inhibition in the assay with Plasmodium falciparum [1] is reported as 99%; in the assay with Plasmodium falciparum [2] it was 86%; in the assay with HepG2, 29%.

As for `Cc1nc(C)n(CC(=O)Nc2cccc(-c3cccc(-c4nc5cc(C(F)(F)F)ccc5[nH]4)c3)c2)n1`, the Inhibition in the assay on Plasmodium falciparum [1] turned out to be 100%; in the assay with Plasmodium falciparum [2] it was 96%; in the assay on HepG2 it was 62%.

As for `Cc1cccc2nc(-c3cccc(-c4ccc(NC(=O)c5c[nH]cn5)cc4)c3)[nH]c12`, the figures for the Inhibition in the assay on Plasmodium falciparum [1], with Plasmodium falciparum [2] and with HepG2 were 100%, 48% and 8%, respectively.

As to `Cc1cc(NC(=O)Nc2ccc(Oc3ccccc3)cc2)c2ccccc2n1`, the Inhibition was determined as 91% with Plasmodium falciparum [1], 28% in the assay with Plasmodium falciparum [2] and 2% with HepG2.

As for `O=C(O)C(F)(F)F.c1ccc(CCNCc2ccc(-c3ccc(CNCc4ccc5c(c4)OCO5)cc3)nc2)cc1`, the Inhibition with Plasmodium falciparum [1] was found to be 94%; with Plasmodium falciparum [2], 67%; in the assay with HepG2, 24%.

With `COc1ccc2ncc(F)c([C@@H](O)CN3CCC(NCc4cc5c(cn4)OCCO5)CC3)c2c1.Cl`, the results for the Inhibition with Plasmodium falciparum [1], in the assay with Plasmodium falciparum [2] and with HepG2 were 100%, 98% and 0%, respectively.

(Values after ChEMBL document CHEMBL1157539, “Thousands of chemical starting points for antimalarial lead identification” (Nature, 2010).)
